# PubChem BioAssay
# Several values for one entry are separate records, joined by “and”; a condition that tells them apart may be missing. Equal values may be shown once.
# Tested on: Human papillomavirus type 1a protein E7 (residues 44-93)
# Assay: HPV1a E7 fragment binders on microarrays, primary screen, biochemical, small-molecule microarray, residues 44-93, 635 nm fluorescence (AID 1108);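 also: E7 fragment applied at 1 µg/mL in TBST for 1 h at 4 C; score combines spot fluorescence with its signal to noise ratio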
# Conditions: small-molecule microarray binding, fluorescence 635 nm; higher = more signal
row,Structure (SMILES),composite z-score
1,C[N+](C)(C)CCCCNC(=O)[C@H]1C[C@H]2C(=O)N[C@@H](CCCC[N+](C)(C)C)C(=O)N2[C@H]1c1ccc(O)cc1,1.29 and 0.0427
2,CO[C@@H]1COC(=O)[C@H](Cc2ccccc2)NC(=O)CC=C[C@@H](C)[C@H](OC)COC(=O)[C@@H](C)NC(=O)CC=C[C@H]1C,0.946 and 0.026
3,CCOC(=O)c1ccc(NC(=O)O[C@H]2[C@H](OC(=O)Nc3ccccc3)[C@H](OC(=O)Nc3ccccc3)[C@@H](OC)O[C@@H]2CO)cc1,1.2 and 1.34
4,CC(C)OC(=O)C=C1C[C@@H](c2ccccc2)O[C@@H](c2ccccc2)O1,1.48 and 1.45
5,C=CCN(C(=O)C1N(CCOCCO)C(=O)C2C(C(=O)O)C3C=CC21O3)c1ccc(OC)cc1 (stereo not drawn),-0.754 and -1.72
6,CCCC[C@@H]1CN2[C@H](c3ccc(Br)cc3)[C@@H](C)CC[C@H]2C(=O)O1,-0.519 and 0.166
7,COC(=O)[C@@]1(Cc2ccc(OC)cc2)[C@H]2c3cc(C(=O)N(C)C)n(Cc4ccc(O)c(OC)c4)c3C[C@H]2CN1C(=O)c1ccccc1,1.31 and 1.43
8,CCOC(=O)NN=C1C[C@@H](O)[C@@H](O)[C@@H]2[C@@H]3C(=O)N(Cc4ccc5c(c4)OCO5)C(=O)[C@@H]3CC[C@@H]12,0.431
9,C=CCN(CCCC)C(=O)C(c1cccs1)N(CCOCCO)C(=O)/C=C\C(=O)O (stereo not drawn),-1 and -0.515
10,C=CCN(CCCCC)C(=O)C(c1cccs1)N(C(=O)/C=C\C(=O)O)c1c(Cl)cccc1CO (stereo not drawn),-0.961 and -1.88
11,CC(CO)N1C(=O)[C@@H]2C3C(=O)OCCC=C[C@H]3OC23C=CCN(c2ccc4ccccc4c2)C(=O)[C@@H]13 (stereo partly drawn),1.24 and -0.698
12,C=C[C@@H](C)[C@@H](O)c1ccc(O)c2ccccc12,-0.719 and -0.288
13,C=CCN(C(=O)C1N(CCCCCCO)C(=O)C2C(C(=O)O)C3C=CC21O3)c1ccc(OC)cc1 (stereo not drawn),-0.862 and -1.21
14,CC[C@@H]1C(Sc2ccccc2)C(C(=O)O)[C@H](c2ccc(C)cc2)N1S(=O)(=O)c1ccc(C)cc1 (stereo partly drawn),1.1 and 1.34
15,CC(C)=NO[C@@H](C)c1cc(-c2c(C)cc(C)cc2C)no1,-0.379
16,C[N+](C)(C)CCCCCCNC(=O)[C@H]1C[C@H]2C(=O)N[C@@H](CCCC[N+](C)(C)C)C(=O)N2[C@H]1c1ccc(O)cc1,-0.113 and 0.0498
17,C=CCN(C(=O)C(c1cccs1)N(C(=O)/C=C\C(=O)O)c1ccc(CCO)cc1)C(C)(C)C (stereo not drawn),-1.51 and -0.35

row,Structure (SMILES),composite z-score
1,C=C[C@@H](OC)[C@H](O)c1ccc(OC)c(O)c1,-0.306 and -0.0635
2,C#CCCCON=C1C[C@@H](O)[C@@H](O)[C@@H]2[C@@H]3C(=O)N(C4CCCCC4)C(=O)[C@@H]3CC[C@H]12,0.774
3,CC(C)N1CC=CC23O[C@@H]4C=CCCOC(=O)C4[C@H]2C(=O)N(C(C)CO)[C@@H]3C1=O (stereo partly drawn),0.163 and -0.9
4,CCOC(=O)[C@@H]1CC=C2CC1C(=O)N1CCC[C@@H]1[C@H]2O[Si](C)(C)C(C)(C)C (stereo partly drawn),-1.02 and -0.733
5,C=CCN(CCCC)C(=O)C(c1cccs1)N(C(=O)/C=C\C(=O)O)c1ccc(CCO)cc1 (stereo not drawn),-0.541 and -0.68
6,COC(=O)[C@H](C)NC(=O)CCC1CC(OC(=O)NCCc2ccc(F)cc2)CC2(CCCC(COC(=O)NCCCN3CCCC3=O)O2)O1 (stereo partly drawn),1.39
7,C[C@@H]1CC[C@@H](C(=O)O)N[C@H]1c1ccc(-c2ccco2)cc1,-1.68
8,CCOC(=O)C[C@H]1[C@H](OC(=O)c2ccccc2-c2ccccc2)[C@@H](NC(=O)c2ccccc2)c2cc(OCCCO)ccc2N1C(=O)c1ccc2ccccc2n1,0.288 and 1.08
9,COC(=O)C1=C(C)N(Cc2ccccc2)C2=C3C(=O)N(C)C(=O)[C@@H]3[C@@](O)(C(=O)OC)C(=O)N2[C@@H]1c1ccccc1,-0.517 and 0.0656
10,CC(C)CON=C1C[C@@H](O)[C@@H](O)[C@@H]2[C@@H]3C(=O)N(c4cccc(Oc5ccccc5)c4)C(=O)[C@@H]3CC[C@H]12,0.529
11,C=C[C@@H](OC)[C@H](O)c1ccc(OCCO)cc1,-0.796 and -1.11
12,CC(CO)N1C(=O)[C@@H]2C3C(=O)OCCC=C[C@H]3OC23C=CCN(c2ccc(Cl)cc2)C(=O)[C@@H]13 (stereo partly drawn),-0.999 and 0.188
13,C=CCN(CCCCC)C(=O)C1N(CCOCCO)C(=O)C2C(C(=O)O)C3C=CC21O3 (stereo not drawn),-1.53 and -0.495
14,C=CCN(C(=O)C1N(CCCCCCO)C(=O)C2C(C(=O)O)C3C=CC21O3)C(C)(C)C (stereo not drawn),-1.46 and -0.783
15,COC(=O)C1=C(C)N(Cc2ccccc2)C2=C(C(C)=O)C[C@@](O)(C(=O)OC)C(=O)N2[C@@H]1c1ccccc1,0.594 and -0.54
16,C=CCN(C(=O)C(c1cccs1)N(CCOCCO)C(=O)/C=C\C(=O)O)C(C)(C)C (stereo not drawn),-1.34 and -0.3
